Source: PubChem (National Center for Advancing Translational Sciences (NCATS))
Most compounds without a hit are left out; they make up all but 1.2% or so of the library.
KCNH2 3.1 inh: qHTS for Inhibitors of KCHN2 3.1: Mutant qHTS; 340,000 compounds, 0.95% hits; Potassium voltage-gated channel subfamily H member 2, brain isoform KCNH2 3.1 (human); activity change, % (tested at about 1.8 µM); U2OS KCNH2 3.1, thallium flux FluxOr; hits give low values;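 active = maximum activity change below -70%; inconclusive = maximum activity change from -70% to -50%; inactive = maximum activity change above -50%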;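 note: thallium influx rate constant from kinetic fluorescence after stimulation buffer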
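Kinetic fluorescence (2 min after stimulation buffer) measures Tl+ influx through KCNH2 3.1 expressed by viral transduction in U2OS cells; the rate constant is normalized against DMSO controls serving as positive and negative references.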
KAT2A inh: qHTS Assay for Inhibitors of GCN5L2. GCN5L2 HAT assay, ThioGlo1 CoA-SH fluorescence. Histone acetyltransferase KAT2A (Homo sapiens), Q92830. AID 504327, 2011. 390,000 compounds, 0.21% hits. Potency, µM (doses to about 58.9 µM), inactives show top-dose activity change, negative = inhibition, hits mostly inhibitors; note: potency is the fitted concentration of half-maximal effect
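Free CoA generated was detected with ThioGlo1 (50uM) fluorescence at Ex340nm/Em540nm, read immediately and after 20 min at room temperature. Enzyme, 20 nM in HEPES pH 7.5 buffer, saw compounds 15 min before adding 75uM H3(1-25) peptide and 70uM acetyl-CoA.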
RGS4 inh: Inhibitors of Regulator of G Protein Signaling (RGS) 4: qHTS; Potency, µM (highest dose often 114 µM), without a hit: top-dose activity change, negative = inhibition, hits mostly inhibitors; 390,000 compounds, 0.039% hits; Transcreener GDP fluorescence polarization, RGS4-accelerated GTP hydrolysis; Regulator of G-protein signaling 4 (Homo sapiens), P49798; note: potency is the fitted concentration of half-maximal effect; nearly all actives have a fitted effect of over 75% in size
Target sequence (P49798 whole entry, looked up): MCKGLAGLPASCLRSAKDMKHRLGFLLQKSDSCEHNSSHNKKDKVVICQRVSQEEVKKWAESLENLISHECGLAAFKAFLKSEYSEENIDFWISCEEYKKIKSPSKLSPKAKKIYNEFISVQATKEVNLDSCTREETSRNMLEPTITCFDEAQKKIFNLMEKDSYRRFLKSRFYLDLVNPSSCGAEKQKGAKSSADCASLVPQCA
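MLSMR compounds (23 nl, pin-transferred) preincubated 10 min at room temperature with a 500nM (2x) first reagent, then RGS4 at 900nM (2x) plus Transcreener GDP mix added; fluorescence polarization (620/688 nm) read before and after 90 min at 30 °C.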
KCNH2 WT inh: qHTS for Inhibitors of KCHN2 3.1: Wildtype qHTS. U2OS, BacMam KCNH2, thallium flux FluxOr; hits give low values. activity change, % at 1.84 µM. 340,000 compounds, 0.37% hits;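 active = maximum activity change below -70%; inconclusive = maximum activity change between -70% and -50%; inactive = maximum activity change above -50%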
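U2OS cells transduced with wild-type KCNH2 virus are loaded with FluxOr dye for 45 min, and thallium flux is measured in kinetic reads before and after stimulation buffer. Rate constants are normalized to DMSO controls.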
Pin1 inh: qHTS Assay to Find Inhibitors of Pin1; Peptidyl-prolyl cis-trans isomerase NIMA-interacting 1 (Homo sapiens), Q13526; Pin1 FP peptide displacement, HiFluor488, 10 min; Potency, µM (highest dose often 115 µM), inactives show at the top dose activity, negative = inhibition, actives largely listed as inhibitors; 390,000 compounds, 0.009% hits; AID 504891, 2011; active = well fitted inhibition curve with a large enough effect in the polarisation, with a control signal flat, not every such curve was filed as active; inconclusive = small, poorly fitted or top-dose-only effect, or effect the other way, or a change in a side signal; inactive = no such curve, though single readings can be large or run the other way; the % refers to the polarisation; note: potency is the fitted concentration of half-maximal effect
PGK inhibitor: qHTS Assay to Find Inhibitors of Phosphoglycerate Kinase | Phosphoglycerate kinase, glycosomal (Trypanosoma brucei brucei), P07378 | PGK/GAPDH coupled, Kinase-Glo luminescence, 60 min | Potency, µM (top dose mostly 57.5 µM), without a hit: top-dose activity change, negative = inhibition, hits mostly inhibitors | 380,000 compounds, 0.043% hits; note: potency is the fitted concentration of half-maximal effect; nearly all actives have a fitted effect of over 60% in size
Target sequence (P07378 whole entry, looked up): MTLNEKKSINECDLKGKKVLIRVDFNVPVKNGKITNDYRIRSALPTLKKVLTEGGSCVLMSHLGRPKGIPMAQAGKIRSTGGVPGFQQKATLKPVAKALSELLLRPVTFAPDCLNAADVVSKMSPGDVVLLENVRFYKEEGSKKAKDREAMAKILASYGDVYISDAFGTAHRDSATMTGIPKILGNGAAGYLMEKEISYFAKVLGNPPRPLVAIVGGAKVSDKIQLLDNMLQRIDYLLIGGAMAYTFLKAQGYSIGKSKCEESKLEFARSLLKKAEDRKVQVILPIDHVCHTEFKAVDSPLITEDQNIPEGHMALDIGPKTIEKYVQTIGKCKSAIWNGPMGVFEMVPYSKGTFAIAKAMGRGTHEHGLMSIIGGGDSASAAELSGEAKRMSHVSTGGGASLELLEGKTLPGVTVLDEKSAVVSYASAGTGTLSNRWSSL
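Recombinant glycosomal PGK reaction used 1,3-bisphosphoglycerate generated in-well by GAPDH (100nM final) in 100mM TEA pH 7.6, 5mM MgCl2, 0.01% Tween-20. After 60 minutes at room temperature, ATP was read by Kinase-Glo Plus luminescence end-point.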
* marks the source's active call; other numbers are inactive results; [ ] = remark or other dose. Unless noted, calls come from the whole dose curve; as a rule, active = well fitted curve in the direction sought with a large enough effect; inconclusive = small, poorly fitted or top-dose-only effect, or another doubt; inactive = no such curve, though single readings can be large; an effect the other way counts as inactive or inconclusive. % is set by controls: 0 for no effect and ±100 for the full control effect.

How did CCOc1ccc(NC(=O)CN(c2ccc(OC)c(OC)c2)S(=O)(=O)c2ccc(C)cc2)cc1 do in these assays?
KCNH2 3.1 inh: -5; KAT2A inh: -9%; RGS4 inh: 3%; KCNH2 WT inh: 0; Pin1 inh: -2%; PGK inhibitor: -4%

Results for O=C(COC(=O)c1ccc(Cl)c(S(=O)(=O)N2CCOCC2)c1)Nc1ccc2[nH]c(=O)[nH]c2c1 ?
KCNH2 3.1 inh: 0; KAT2A inh: -12%; RGS4 inh: -33%; KCNH2 WT inh: 4; Pin1 inh: inconclusive; PGK inhibitor: 1%

What do the screens show for `COc1ncc2nc(C)c(=O)n(CCC#N)c2n1`?
KAT2A inh: -6%

How did COc1ccc(CNC(=O)COc2ccc(S(=O)(=O)N3CCCCC3)cc2)cc1 do in these assays?
KCNH2 3.1 inh: -13; KAT2A inh: 4%; RGS4 inh: -25%; KCNH2 WT inh: -131*; Pin1 inh: 5%; PGK inhibitor: inactive

Results for COc1ccc(-c2cc3ncc(C)n3c(Nc3ncccc3C(N)=O)n2)cc1OC ?
KAT2A inh: -15%; RGS4 inh: -15%[56.9 µM]

What do the screens show for `O=C(OCC(=O)N1CCOCC1)c1ccc(Br)cc1`?
KCNH2 3.1 inh: 10; KAT2A inh: -7%; RGS4 inh: 30%; KCNH2 WT inh: -130*; Pin1 inh: -3%; PGK inhibitor: -1%

Results for CSc1nc(-c2cccs2)c(C#N)c(=O)[nH]1 ?
KCNH2 3.1 inh: -4; KAT2A inh: -5%; RGS4 inh: -31%; KCNH2 WT inh: -133*; Pin1 inh: 13%; PGK inhibitor: -14%

Results for Cc1ccc(-c2nnc(SCC(=O)NC3CCCC3)nc2-c2ccc(C)cc2)cc1 ?
KAT2A inh: -1%; RGS4 inh: 23%; Pin1 inh: 19%; PGK inhibitor: -1%

How did O=C(c1ccc(CS(=O)c2ccccc2Cl)o1)N1CCN(c2ccccc2F)CC1 (configuration not stated) do in these assays?
KAT2A inh: -2%; RGS4 inh: -10%; Pin1 inh: -8%; PGK inhibitor: -4%

How did COc1cccc(C(=O)NC2CC3CCCC(C2)N3Cc2ccc(C)cc2)c1 (configuration not stated) do in these assays?
KCNH2 3.1 inh: -71*; KAT2A inh: 1%; RGS4 inh: 0%; KCNH2 WT inh: 7; Pin1 inh: -4%; PGK inhibitor: -2%

How did O=C(CC1SC(=Nc2ccc(OC(F)F)cc2)N(CCN2CCOCC2)C1=O)Nc1ccc(F)cc1F (configuration not stated) do in these assays?
KCNH2 3.1 inh: -114*; KAT2A inh: -22%; RGS4 inh: 9%; KCNH2 WT inh: -101*; Pin1 inh: 0%; PGK inhibitor: -3%

How did Cc1ccc(N2C(=O)CC(n3nc(C)cc3C)C2=O)cc1 (configuration not stated) do in these assays?
KCNH2 3.1 inh: -211*; KAT2A inh: 1%; RGS4 inh: 10%; KCNH2 WT inh: -6; Pin1 inh: -8%; PGK inhibitor: -8%

What do the screens show for `CC(=O)c1cccc(OCC(O)CNCCc2ccc(Cl)cc2)c1` (configuration not stated)?
KCNH2 3.1 inh: -29; KAT2A inh: 4%; RGS4 inh: 18%; KCNH2 WT inh: 1; Pin1 inh: -6%; PGK inhibitor: -10%

Results for CCCCC[C@H](O)/C=C/[C@H]1[C@H](O)CC(O)[C@@H]1C/C=C\CCCC(=O)O (some centres not stated) ?
KAT2A inh: -14%; RGS4 inh: 27µM*

Results for Cc1cccc(Nc2nc(N)nc(CN3CCN(c4ccccc4F)CC3)n2)c1 ?
KCNH2 3.1 inh: -80*; RGS4 inh: -21%; KCNH2 WT inh: 25; Pin1 inh: 2%; PGK inhibitor: -2%

What do the screens show for `c1cncc(-c2nc(NCCN3CCOCC3)c3ccccc3n2)c1`?
KAT2A inh: -10%

Results for CC1Cc2cc(S(=O)(=O)NCCC(=O)NCc3ccc(F)cc3)ccc2N1C(=O)C1CC1 (configuration not stated) ?
KCNH2 3.1 inh: 22; KAT2A inh: -2%; RGS4 inh: 13%; KCNH2 WT inh: -87*; Pin1 inh: 0%; PGK inhibitor: inactive

What do the screens show for `COc1ccc(N2CCN(S(=O)(=O)c3ccc4oc(=O)c5ncn(C)c5c4c3)CC2)cc1`?
KAT2A inh: -8%; RGS4 inh: 29%; Pin1 inh: 0%; PGK inhibitor: -10%

Results for COC(=O)C1=NN(C(=O)c2ccc(Cl)cc2)C(O)(c2ccccc2)C1 (configuration not stated) ?
KCNH2 3.1 inh: -12; KAT2A inh: 1.4µM*; RGS4 inh: 9%; KCNH2 WT inh: -1; Pin1 inh: 1%; PGK inhibitor: -7%[11.5 µM]

How did CCOc1cccc2sc(N(CCCN(C)C)C(=O)c3ccc(S(=O)(=O)N(C)c4ccccc4)cc3)nc12 do in these assays?
KCNH2 3.1 inh: -85*; KAT2A inh: 0%; RGS4 inh: -18%; KCNH2 WT inh: -106*; Pin1 inh: -7%; PGK inhibitor: -8%

What do the screens show for `CCOc1cccc2sc(N(CCCN(C)C)C(=O)c3ccc(S(=O)(=O)N4CCc5ccccc5C4)cc3)nc12`?
KCNH2 3.1 inh: -17; KAT2A inh: 1%; RGS4 inh: 17%; KCNH2 WT inh: 8; Pin1 inh: -1%; PGK inhibitor: 4%

What do the screens show for `O=c1cc(-c2ccc(O)cc2)oc2cc(O)ccc12`?
KAT2A inh: -29%

What do the screens show for `CCOc1ccc(CN2CCN(CCCc3ccccc3)CC2CCO)cc1` (configuration not stated)?
KCNH2 3.1 inh: -8; KAT2A inh: 1%; RGS4 inh: 3%; KCNH2 WT inh: -82*; Pin1 inh: 0%; PGK inhibitor: 6%

How did Clc1ccc(CN2CCC(c3nc4ccc(Cl)cc4[nH]3)CC2)cc1 do in these assays?
KCNH2 3.1 inh: -97*; KAT2A inh: -6%; RGS4 inh: -21%; KCNH2 WT inh: -96*; Pin1 inh: 4%; PGK inhibitor: -1%

What do the screens show for `CCN(CC)CCCNC(=O)c1[nH]c2ccccc2c1Sc1ccc(Cl)cc1`?
KCNH2 3.1 inh: -111*; KAT2A inh: -2%; RGS4 inh: -33%; KCNH2 WT inh: -127*; Pin1 inh: 12%; PGK inhibitor: -5%
